Results filed as inconclusive are left out. Activity calls are given as the source filed them. How the source made its calls, unless noted: active means hit-call score of the fitted dose curve at least 0.9, where 1 is the maximum; inconclusive means response in the unintended direction; inactive means score below 0.9.

We go through five molecules from PubChem BioAssay (EPA / NIEHS).

Read-out in test [1]: Transforming Growth Factor (TGFB1), TGFB1 (gene 7040)
The test can be described thus: LTEA_HepaRG_TGFB1: Life Technologies and Expression Analysis (LTEA) Assay for Transforming Growth Factor (TGFB1) Transporter using HepaRG (AID 2283533; active means hit-call score of the fitted dose curve at least 0.9, where 1 is the maximum; inactive means score below 0.9). The note with it: mRNA level, 48 h; actives raise or lower the signal. Summed up:
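Differentiated human HepaRG cells in serum-free induction medium were exposed in duplicate for 48 h to eight concentrations (top 100 uM, half-log steps, 0.5% DMSO). TGFB1 mRNA was quantified by qRT-PCR, normalized to ACTB, GAPDH, POLR2A, and fitted bidirectionally against DMSO.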

Read-out in test [2]: TIMP1, TIMP1 (gene 7076)
The test can be described thus: LTEA_HepaRG_TIMP1: Life Technologies and Expression Analysis (LTEA) Assay for TIMP1 using HepaRG (AID 2283534; active means hit-call score of the fitted dose curve at least 0.9, where 1 is the maximum; inactive means score below 0.9;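 further: TaqMan qRT-PCR signal normalized to ACTB GAPDH and POLR2A housekeeping genes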). The note with it: mRNA level, 48 h; actives raise or lower the signal. Summed up:
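Differentiated human HepaRG cells in serum-free induction medium were exposed 48 h to chemicals (8 half-log concentrations, top 100 uM, 0.5% DMSO). TIMP1 mRNA was quantified by TaqMan qRT-PCR, normalized to ACTB/GAPDH/POLR2A; bidirectional fit versus DMSO.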

Read-out in test [3]: Tumor necrosis factor receptor 1 (TNFRSF1A), TNFRSF1A (gene 7132)
Kind of test: LTEA_HepaRG_TNFRSF1A: Life Technologies and Expression Analysis (LTEA) Assay for Tumor necrosis factor receptor 1 (TNFRSF1A) using HepaRG (AID 2283535; active means hit-call score of the fitted dose curve at least 0.9, where 1 is the maximum; inactive means score below 0.9). The note with it: mRNA level, 48 h; actives raise or lower the signal. Summed up:
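Differentiated human HepaRG cells were exposed in duplicate for 48 h in serum-free induction medium to eight concentrations (top 100 uM, half-log steps, 0.5% DMSO). TNFRSF1A mRNA was quantified by qRT-PCR, normalized to ACTB, GAPDH and POLR2A, then fitted bidirectionally against DMSO.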

Read-out in test [4]: Cellular tumor antigen p53 (Homo sapiens) (UniProt P04637)
Kind of test: LTEA_HepaRG_TP53: Life Technologies and Expression Analysis (LTEA) Assay for Tumor Protein P53 (TP53) using HepaRG (AID 2283537; active means hit-call score of the fitted dose curve at least 0.9, where 1 is the maximum; inactive means score below 0.9). As to conditions: mRNA level, 48 h; actives raise or lower the signal. Summed up: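 TP53 transcript measured by qRT-PCR, normalized to three housekeeping genes, after 48 h treatment of human HepaRG cultures with chemicals from 100 uM downward in half-log steps (0.5% DMSO vehicle, serum-free induction medium). Up- or down-regulation fitted against DMSO.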

Read-out in test [5]: UDP glucuronosyltransferase (UGT1A1), UGT1A1 (gene 54658)
The test can be described thus: LTEA_HepaRG_UGT1A1: Life Technologies and Expression Analysis (LTEA) Assay for UDP glucuronosyltransferase (UGT1A1) using HepaRG (AID 2283538; active means hit-call score of the fitted dose curve at least 0.9, where 1 is the maximum; inactive means score below 0.9). As to conditions: mRNA level, 48 h; actives raise or lower the signal. Summed up:
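Readout is UGT1A1 transcript level by qRT-PCR, normalized to three housekeeping genes, after 48 h chemical treatment of HepaRG cells. Concentrations ran from 100 uM down in half-log steps with 0.5% DMSO, and gain or loss relative to DMSO was fitted.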

Read-out in test [6]: X-box binding protein 1 (XBP1), XBP1 (gene 7494)
Kind of test: LTEA_HepaRG_XBP1: Life Technologies and Expression Analysis (LTEA) Assay for X-box binding protein 1 (XBP1) using HepaRG (AID 2283540; active means hit-call score of the fitted dose curve at least 0.9, where 1 is the maximum; inactive means score below 0.9). As to conditions: mRNA level, 48 h; actives raise or lower the signal. The gist of the method:
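Differentiated human HepaRG cells in serum-free induction medium were exposed in duplicate for 48 h to eight half-log concentrations up to 100 uM in 0.5% DMSO. XBP1 mRNA was quantified by qRT-PCR, normalised to ACTB, GAPDH and POLR2A, with bidirectional fitting against DMSO.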

A short description of test [7]: LTEA_HepaRG_LDH_cytotoxicity: Cytotoxicity Assessment in the Life Technologies and Expression Analysis (LTEA) Assay (AID 2283563).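 On AC50: LDH activity released into spent culture medium as a marker of cell death.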 The gist of the method:
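Differentiated human HepaRG cells, plated 48 h beforehand, were switched to serum-free induction medium and exposed for 48 h to eight half-log concentrations (top 100 uM) in 0.5% DMSO. LDH was measured in spent medium; activity was fitted relative to DMSO vehicle.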

Test [8] deals with Cellular tumor antigen p53 (Homo sapiens) (UniProt P04637). Kind of test: TOX21_p53_BLA_p3_ratio: Tox21 HCT-116 p53 Agonism Beta-lactamase Assay, Ratio, Phase 3 (AID 2283596). The gist of the method:
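HCT116 p53-bla cells (4000/well) given compound in DMSO (217-fold dilution) after 5 h, incubated 16 h at 37C. CCF4-AM substrate 2 h at room temperature; 460/530 nm emission ratio, gain fitted against DMSO.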

A short description of test [9]: TOX21_p53_BLA_p4_viability: Viability Assessment in the Tox21 HCT-116 p53 Agonism Beta-lactamase Assay, Phase 4 (AID 2283597).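 Further: hits lower the luminescence signal meaning cytotoxicity.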 The gist of the method:
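HCT116 p53-bla cells (4000/well) rested 5 h at 37C, then received compounds in DMSO (217-fold dilution) for 16 h at 37C, 5% CO2. CellTiter-Glo was added after the CCF4-AM read, and luminescence was read after 30 min at room temperature.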

The target in test [10] is Cellular tumor antigen p53 (Homo sapiens) (UniProt P04637). The test can be described thus: TOX21_p53_BLA_p5_ratio: Tox21 HCT-116 p53 Agonism Beta-lactamase Assay, Ratio, Phase 5 (AID 2283599). Summed up: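 HCT-116 p53-bla cells (4000/well) plated 5 h, dosed with compound (217-fold DMSO dilution) for 16 h at 37 C; CCF4-AM substrate 2 h at room temperature. Activity is the 460/530 nm emission ratio (405 nm excitation), fitted in gain-of-signal direction versus DMSO.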

Test [11] can be described thus: TOX21_p53_BLA_p5_viability: Viability Assessment in the Tox21 HCT-116 p53 Agonism Beta-lactamase Assay, Phase 5 (AID 2283600). Summed up:
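Cells were plated at 4000/well, rested 5 h at 37C, then given compounds in DMSO (217-fold dilution) for 16 h at 37C, 5% CO2. Following the CCF4-AM beta-lactamase read, CellTiter-Glo was added and luminescence was read after 30 min at room temperature.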

A short description of test [12]: Tanguay_ZF_120hpf_MORT_legacy: (Legacy) Oregon State University Tanguay Lab 120 Hour Post-fertilization zebrafish Assay for Mortality (AID 2283633). The gist of the method:
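Dechorionated Tropical 5D wild-type zebrafish embryos, one per well from 6 hpf, were statically exposed at 28C in the dark until 120 hpf (0.64% DMSO final). Mortality was scored as present/absent by brightfield microscopy, fitted positively versus DMSO.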

A short description of test [13]: Tanguay_ZF_120hpf_YSE_legacy: (Legacy) Oregon State University Tanguay Lab 120 Hour Post-fertilization zebrafish Assay for Yolk Sac Edema (AID 2283634). Summed up:
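Tropical 5D wild-type embryos, dechorionated with pronase at 4 hpf, were exposed singly from 6 hpf to 120 hpf under static, sealed, dark conditions at 28C with 0.64% DMSO final. Yolk sac edema was scored present/absent by brightfield microscopy.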

Read-out in test [14]: Thyroid Hormone Responsive (THRSP), THRSP (gene 7069)
The test can be described thus: LTEA_HepaRG_THRSP: Life Technologies and Expression Analysis (LTEA) Assay for Thyroid Hormone Responsive (THRSP) using HepaRG (AID 2283536; active means hit-call score of the fitted dose curve at least 0.9, where 1 is the maximum; inactive means score below 0.9). The note with it: mRNA level, 48 h; actives raise or lower the signal. Summed up:
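Differentiated HepaRG cells treated 48 h in serum-free induction medium with 8 half-log concentrations up to 100 uM (0.5% DMSO), duplicates. THRSP mRNA by TaqMan qRT-PCR normalised to ACTB, GAPDH, POLR2A; bidirectional fit versus DMSO.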

A short description of test [15]: TOX21_p53_BLA_p2_viability: Viability Assessment in the Tox21 HCT-116 p53 Agonism Beta-lactamase Assay, Phase 2 (AID 2283591).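 Further: compound exposure lasted 16 h at 37 °C; actives lower the ATP signal meaning cytotoxicity.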 Summed up:
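HCT116 p53-bla cells, 4000/well, dosed after 5 h plating (217-fold dilution of DMSO stocks) and incubated 16 h at 37C. Viability taken as cellular ATP by CellTiter-Glo luminescence after 30 min RT; signal loss marks cytotoxicity.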

Test [16] concerns the target Cellular tumor antigen p53 (Homo sapiens) (UniProt P04637). The test can be described thus: TOX21_p53_BLA_p2_ratio: Tox21 HCT-116 p53 Agonism Beta-lactamase Assay, Ratio, Phase 2 (AID 2283592). The gist of the method:
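HCT116 cells carrying a p53-responsive beta-lactamase reporter were plated, incubated 5 h at 37C, then dosed with compounds in DMSO (217-fold dilution) for 16 h. CCF4-AM substrate was added for 2 h at room temperature; the 460/530 nm emission ratio gave gain-of-signal activity relative to DMSO.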

Test [17] can be described thus: TOX21_p53_BLA_p3_viability: Viability Assessment in the Tox21 HCT-116 p53 Agonism Beta-lactamase Assay, Phase 3 (AID 2283593).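 Further: cells exposed to compound for 16 h before reading.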 The gist of the method: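 HCT116 cells, 4000/well, dosed 5 h after plating by pin transfer (217-fold dilution from DMSO stock) and incubated 16 h at 37C, 5% CO2. Viability read as ATP luminescence with CellTiter-Glo after 30 min at room temperature.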

Test [18] deals with Cellular tumor antigen p53 (Homo sapiens) (UniProt P04637). The test can be described thus: TOX21_p53_BLA_p4_ratio: Tox21 HCT-116 p53 Agonism Beta-lactamase Assay, Ratio, Phase 4 (AID 2283601). Summed up:
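HCT-116 p53 beta-lactamase reporter cells (4000/well) preincubated 5 h, then compound (217-fold dilution of DMSO stock) for 16 h at 37C. CCF4-AM substrate added 2 h at room temperature; 460/530 nm emission ratio fitted upward versus DMSO.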

Cellular tumor antigen p53 (Homo sapiens), sequence (P04637 whole entry, looked up): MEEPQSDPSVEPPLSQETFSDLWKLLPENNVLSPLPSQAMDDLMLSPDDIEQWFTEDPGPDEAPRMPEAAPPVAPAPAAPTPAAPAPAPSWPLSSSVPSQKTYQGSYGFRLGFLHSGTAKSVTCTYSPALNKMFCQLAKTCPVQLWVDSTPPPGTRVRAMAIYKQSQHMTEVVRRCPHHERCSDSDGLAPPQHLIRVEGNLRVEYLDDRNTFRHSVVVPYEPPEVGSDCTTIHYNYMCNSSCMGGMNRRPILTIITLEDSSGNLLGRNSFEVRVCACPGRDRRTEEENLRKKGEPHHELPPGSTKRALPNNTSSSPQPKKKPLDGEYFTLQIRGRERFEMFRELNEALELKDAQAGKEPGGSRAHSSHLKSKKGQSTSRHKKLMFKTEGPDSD

For `CC(C)N(C(=O)COc1nnc(C(F)(F)F)s1)c1ccc(F)cc1`, the molecule was called inactive in [1], in test [2], in [3], in test [4], in test [5] and in test [7]. Further, the outcome in [8], in test [9], in [10], in test [11], in test [12] and in test [13] was inactive. Moreover, the AC50 in test [6] was 28.5 µM (active).
Consider `O=C(Nc1ccccc1)Nc1cnns1`, for which the call in [1], in test [2], in test [3], in test [4], in test [15] and in [17] was inactive. In addition, the outcome in test [8], in test [9], in [10], in [12] and in test [13] was inactive. The AC50 is 73.5 µM (active) in test [14]; 87.2 µM (active) in test [5]; 50 µM (active) in test [6]; 77.2 µM (active) in test [7]; 64.1 µM (active) in test [16]; 52.9 µM (active) in test [18].
For the molecule `COC(=O)c1ccccc1S(=O)(=O)NC(=O)N(C)c1nc(C)nc(OC)n1`, the molecule was called inactive in test [15], in test [9], in [11] and in [18].
As for `CCOC1Oc2ccc(OS(C)(=O)=O)cc2C1(C)C` (stereo not drawn), the molecule was called inactive in test [1], in test [2], in test [3], in test [6], in [12] and in test [13]. The AC50 is 89.3 µM (active) in [14], 11.8 µM (active) in [5] and 83.8 µM (active) in test [7].
Turning to `COC(=O)c1ccccc1CS(=O)(=O)NC(=O)Nc1nc(OC)cc(OC)n1`, the outcome in test [15], in test [16], in [17], in test [11] and in test [18] was inactive.
